Screens (PubChem BioAssay)
TGFb SMAD3 inh – TGF-b pathway inhibition | HepG2 CAGA-GFP TGF-b/SMAD3 reporter, GFP fluorescence, 18 h; TGF-beta stimulated, 500 pg/mL final | Potency, µM (highest dose often 46.1 µM), most hits filed as inhibitors | 410,000 tested, 1.2% active; note: nearly all actives have a fitted effect of over 65% in size
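Using HEPG2 CAGA-GFP reporter cells at 1000 cells/well, we pinned test compounds, stimulated with recombinant TGF-beta (500 pg/mL final) and measured total well GFP after 18 h.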
Gal4-VP16 FLuc – Gal4-VP16 reporter inhibition counter-screen; Drosophila S2 Gal4-VP16 UAS-luciferase, luminescence, 20 h; 310,000 tested, 3.5% active; Potency, µM (titrated, usually from 53.6 µM), usual class: inhibitors;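 note: Gal4-VP16 expression switched on by copper sulfate through the metallothionein promoter; nearly all actives have a fitted effect of over 50% in size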
ATXN2 expr inh – ATXN2 expression inhibition; HEK-293 ATXN2-luciferase reporter, luminescence, 24 h; Potency, µM (top dose mostly 57 µM), usual class: inhibitors; 360,000 tested, 0.72% active; note: nearly all actives have a fitted effect of over 55% in size
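ATXN2-luciferase reporter cells (luciferase flanked by upstream and downstream ATXN2 gene portions) were treated 24 h at 37 °C with compounds at up to 57 uM. SteadyGlo luminescence gave expression; GF-AFC fluorescence gave viability.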
HepG2 viability – HepG2 cytotoxicity, counter-screen for TGF-b inhibitors | HepG2 CAGA-GFP viability, ATP luminescence, 18 h | Potency, µM (titrated, usually from 46.1 µM), hits mostly cytotoxic | 410,000 tested, 0.76% active
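CellTiter-Glo luminescence gave cytotoxicity after 18 hours at 37 degrees C. The cells were HepG2 CAGA-GFP in 1% FBS DMEM, stimulated with 500 pg/mL TGF-beta after compound addition. %Activity was normalised to no-cell wells (complete cell-killing) and DMSO (no toxicity), and curves were fitted and classified.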
RORgamma inh – ROR gamma (mouse) transcription inhibition; AID 2551; 310,000 tested, 5.4% active; Drosophila S2 Gal4-RORgamma UAS-luciferase reporter, 20 h; Potency, µM (series often up to 53.6 µM), actives largely listed as inhibitors; P51450; note: nearly all actives have a fitted effect of over 60% in size
Target sequence (P51450 whole entry, looked up, the tested form may be a part): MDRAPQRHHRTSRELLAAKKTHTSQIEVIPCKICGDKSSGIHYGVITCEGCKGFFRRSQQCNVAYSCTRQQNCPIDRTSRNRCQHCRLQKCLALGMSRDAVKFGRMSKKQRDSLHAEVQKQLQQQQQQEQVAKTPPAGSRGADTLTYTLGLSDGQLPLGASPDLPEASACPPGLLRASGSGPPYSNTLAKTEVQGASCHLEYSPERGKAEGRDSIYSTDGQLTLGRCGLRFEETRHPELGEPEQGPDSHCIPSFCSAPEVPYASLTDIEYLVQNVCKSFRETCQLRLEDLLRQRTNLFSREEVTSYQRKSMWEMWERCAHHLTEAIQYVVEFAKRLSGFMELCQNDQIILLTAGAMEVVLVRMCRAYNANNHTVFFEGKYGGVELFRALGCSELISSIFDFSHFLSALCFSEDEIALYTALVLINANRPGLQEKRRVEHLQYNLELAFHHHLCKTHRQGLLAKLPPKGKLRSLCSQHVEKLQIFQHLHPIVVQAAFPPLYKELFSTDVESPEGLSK
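In this cell-based reporter format, copper sulfate (700 uM final) drives Gal4–ROR gamma fusion expression from a metallothionein promoter in Drosophila Schneider cells; compounds preincubated 1 hr, reporter read after 20 hr at ambient temperature.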
S2 tox – viability counter-screen for ATXN expression inhibitors. S2 cells (HEK-293 line with an ATXN2-luciferase reporter) viability, CellTiter-Fluor protease fluorescence, 24 h. Potency, µM (series often up to 56.7 µM), most hits filed as cytotoxic. 400,000 tested, 0.49% active; note: nearly all actives have a fitted effect of over 40% in size
Large screens that a line does not name were inactive. Shown are actives, neighbours in structure and some others; about 6.3% of the full set was active somewhere. Calls come from the whole dose curve; as a rule, active = well fitted curve in the direction sought with a large enough effect; inconclusive = small, poorly fitted or top-dose-only effect, or another doubt; inactive = no such curve, though single readings can be large; an effect the other way counts as inactive or inconclusive.

CC(C)Cc1cc(C(C)(C)C)ccc1OC(=S)N(C)C	RORgamma inh 12.6µM
CCn1c(Cc2ccccc2)n[nH]c1=S	RORgamma inh inconclusive (no result: ATXN2 expr inh)
Cc1ccc(/C=N/NC(=O)c2ccc(Br)o2)s1	Gal4-VP16 FLuc 10µM, RORgamma inh 8.9µM
O=C(/C=C/Nc1cccc(O)c1)c1ccccc1	Gal4-VP16 FLuc 6.3µM, RORgamma inh 5µM
Cc1ccc(S(=O)(=O)Nc2cc3c(cc2N2CCOCC2)n(C)c(=O)n3C)c(C)c1	none (no result: Gal4-VP16 FLuc, RORgamma inh)
CCOc1ccc(NC(=O)c2nc(S(=O)(=O)Cc3ccc(C)cc3)ncc2Cl)cc1	TGFb SMAD3 inh inconclusive, HepG2 viability 13µM (no result: Gal4-VP16 FLuc, ATXN2 expr inh, RORgamma inh, S2 tox)
CCCCCC(=O)NC(=S)Nc1ccc2oc(=O)ccc2c1	Gal4-VP16 FLuc inconclusive, RORgamma inh 11µM
O=[N+]([O-])c1ccc2c(c1)C=C/C2=C/c1ccccc1	TGFb SMAD3 inh inconclusive (no result: Gal4-VP16 FLuc, ATXN2 expr inh, RORgamma inh, S2 tox)
CCc1c(C)sc2c1CCN(C(=O)Nc1cc(Cl)c(OC)cc1OC)C2c1ccccc1 (configuration not stated)	none (no result: Gal4-VP16 FLuc, RORgamma inh)
C[C@@H](CSc1ccccc1)CN1CC[C@H](C(C)(C)C)CCC1=O	TGFb SMAD3 inh inconclusive
COc1ccc(N(Cc2ccccc2)C(=O)c2nc(S(C)(=O)=O)ncc2Cl)cc1	TGFb SMAD3 inh 2µM (no result: Gal4-VP16 FLuc, ATXN2 expr inh, RORgamma inh, S2 tox)
Cc1ccc(-n2c(=S)[nH]c3nc4c(cc3c2=O)COC(C)(C)C4)cc1	Gal4-VP16 FLuc inconclusive, RORgamma inh 3.5µM
O=C(N/N=C/c1c[nH]c2ccccc12)c1cccc([N+](=O)[O-])c1	Gal4-VP16 FLuc inconclusive, RORgamma inh 12.6µM
C=C(C)COc1ccc(-c2n[nH]c(C)c2-c2ccc(OC)cc2)c(O)c1	TGFb SMAD3 inh inconclusive, Gal4-VP16 FLuc inconclusive, ATXN2 expr inh inconclusive, RORgamma inh 2.24µM, S2 tox inconclusive
COCCn1c(C)cc(O)c(C(c2ccccc2)N2CCN(c3ccc(F)cc3)CC2)c1=O (configuration not stated)	none (no result: Gal4-VP16 FLuc, RORgamma inh)
CN(C)C1CCc2[nH]c3ccc(NC(=O)c4ccc(F)cc4)cc3c2C1 (configuration not stated)	none (no result: TGFb SMAD3 inh, ATXN2 expr inh, HepG2 viability, S2 tox)
CN(C)c1ccc(NC(=O)c2cnsn2)cc1	Gal4-VP16 FLuc 10µM, ATXN2 expr inh inconclusive, RORgamma inh 10µM
COc1ccccc1C(C[N+](=O)[O-])c1c(N)n(C)c(=O)n(C)c1=O (configuration not stated)	TGFb SMAD3 inh 7.08µM, Gal4-VP16 FLuc 14.1µM, HepG2 viability 10µM, RORgamma inh inconclusive (no result: ATXN2 expr inh, S2 tox)
Cc1cccc(C(=O)N2CCC(=O)N(C(COCc3ccccc3)Cc3ccccc3)CC2)c1 (configuration not stated)	none
CCc1ccc(NC(=O)CC2C(=O)N(c3ccccc3)C(=O)N2C(C)C)cc1 (configuration not stated)	none (no result: Gal4-VP16 FLuc, ATXN2 expr inh, RORgamma inh, S2 tox)
Cc1cnc(NC2=NCCC2)s1	Gal4-VP16 FLuc inconclusive, RORgamma inh 7.1µM
Cc1cccc(N2CCN(C(=O)C3CCN(C(=O)c4cc5sccc5n4C)CC3)CC2C)c1 (configuration not stated)	TGFb SMAD3 inh inconclusive (no result: Gal4-VP16 FLuc, ATXN2 expr inh, RORgamma inh, S2 tox)
COc1ccccc1Nc1nc(N)nc(CN2CCN(c3ccccc3F)CC2)n1	Gal4-VP16 FLuc 7.9µM, RORgamma inh 1.8µM
CCCSCCCNC(=O)c1sc2nc(C)cc(C)c2c1-n1cccc1	none (no result: Gal4-VP16 FLuc, RORgamma inh)
CN(Cc1ccccc1)C(=O)CC(c1ccccc1)c1cc(Cl)ccc1O (configuration not stated)	TGFb SMAD3 inh 16µM, RORgamma inh inconclusive
COc1cc([N+](=O)[O-])cc(/C=N/NC(=O)C(C)Nc2cccc3ccccc23)c1O (configuration not stated)	TGFb SMAD3 inh inconclusive, Gal4-VP16 FLuc 0.5µM, ATXN2 expr inh 20µM, RORgamma inh 0.4µM, S2 tox inconclusive
Cc1ccc(S[C@@H](CCN2CC[C@H](C)CCC2=O)c2ccccc2)cc1	TGFb SMAD3 inh inconclusive, RORgamma inh inconclusive, S2 tox inconclusive
COC(=O)[C@@]1(Cc2ccc(OC)cc2)[C@H]2c3cc(C(=O)N4CCCC4)n(CCc4c[nH]c5ccc(OC)cc45)c3C[C@H]2CN1C(=O)c1ccccc1	none (no result: TGFb SMAD3 inh, ATXN2 expr inh, HepG2 viability, S2 tox)
O=Nc1c(-c2c(O)[nH]c3cc(Br)ccc23)[nH]c2ccccc12	TGFb SMAD3 inh 8.9µM, Gal4-VP16 FLuc inconclusive, ATXN2 expr inh inconclusive, HepG2 viability 7.9µM, S2 tox 11µM
CC(C)(C)c1ccc(S(=O)(=O)N2CCN(Cc3noc(CCC(=O)N4CCCCC4)n3)CC2)cc1	TGFb SMAD3 inh inconclusive (no result: Gal4-VP16 FLuc, ATXN2 expr inh, RORgamma inh, S2 tox)
Cc1ccccc1C(=O)NC1CCN(C(=O)N(c2ccccc2)c2ccccc2)CC1	RORgamma inh 11µM
